Only some compounds are listed: those with a hit (about 11% of all), similar ones and a draw of the others.
NS1 function inh: qHTS Assay for Inhibitors of Influenza NS1 Protein Function; Potency, µM (titrated, usually from 46.1 µM); 270,000 tested, 0.4% active; AID 2326, 2010; calls by dose curve; further: actives are rising curves; nearly all actives have a fitted effect of over 50% in size
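S. cerevisiae expressing influenza A NS1, grown in glucose, washed, then diluted 1:100 into pH 6.0 -URA galactose medium with 23 nl compound. Growth recovery read as OD600; NS1-free strain serves as control.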
Pf growth 48h: Primary qHTS for delayed death inhibitors of the malarial parasite plastid, 48 hour incubation; P. falciparum luciferase growth in erythrocytes, 48 h; Potency, µM (doses to about 28.7 µM), usual class: inhibitors; 310,000 tested, 5.9% active; AID 504832, 2011
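Erythrocytes infected with P. falciparum carrying an integrated firefly luciferase reporter (2% hematocrit, 0.1% parasitemia final) were exposed to compounds in RPMI 1640 with 0.5% Albumax at 37 C, 5% CO2. Growth inhibition was scored as reduced luminescence.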
Sm TGR block: qHTS Assay for the Inhibitors of Schistosoma Mansoni Peroxiredoxins; Schistosoma mansoni thioredoxin glutathione reductase (TGR), Q962Y6; 360,000 tested, 3% active; purified TGR, DTNB reduction, TNB absorbance 405 nm; Potency, µM (series often up to 114 µM), most hits filed as inhibitors; further: nearly all actives have a fitted effect of over 60% in size
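First, TGR (20 nM dispensed) and NADPH were mixed with compound. Second, a 15 min room-temperature incubation followed. Third, further NADPH and then DTNB were added to start the reaction. Finally, TNB absorbance was monitored kinetically.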
AMA1-RON2 inh: qHTS for Inhibitors of AMA1-RON; Towards Development of Antimalarial Drug Lead: Primary Screen; AlphaScreen AMA1-biotinylated RON2 peptide binding; Potency, µM (series often up to 58.2 µM), hits mostly inhibitors; Plasmodium falciparum AMA1 (3D7) - RON2 peptide interaction; 360,000 tested, 0.2% active; further: nearly all actives have a fitted effect of over 45% in size
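AMA1 (3D7) with his tag at 25 nM final met compounds first, then biotinylated RON2 peptide at 25 nM; detection used donor plus acceptor beads, 10 µg/mL apiece, read by AlphaScreen after 30 min at room temperature.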
Pf growth 96h: Primary qHTS for delayed death inhibitors of the malarial parasite plastid, 96 hour incubation. Potency, µM (titrated, usually from 28.7 µM), hits mostly inhibitors. AID 504834, 2011. P. falciparum luciferase reporter growth, 96 h. 320,000 tested, 6.9% active
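Luminescence readout: decreased luciferase signal marks inhibited growth of reporter-expressing P. falciparum in infected red cells (2% hematocrit, 0.05% parasitemia final), exposed to compound two generations (96 h, 37 C, 5% CO2).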
Hits are given with their value; n = inactive; u = inconclusive; x = no result given; [ ] = remark or other dose. Unless noted, the call rests on the fitted dose curve; in most records, active means well fitted curve in the direction sought with a large enough effect; inconclusive means small, poorly fitted or top-dose-only effect, or another doubt; inactive means no such curve, though single readings can be large; an effect the other way counts as inactive or inconclusive.

SMILES	NS1 function inh	Pf growth 48h	Sm TGR block	AMA1-RON2 inh	Pf growth 96h
C(CCc1nnc2c(n1)CCCC2)Cc1nnc2c(n1)CCCC2	n	x	x	x	x
COc1ccc(NS(=O)(=O)c2cccc(C(=O)NCC(c3ccc(F)cc3)N3CCOCC3)c2)cc1 (centres undefined)	n	u	n	n	u
CN(Cc1cccc(C(F)(F)F)c1)Cc1nc(-c2cnccn2)no1	n	n	n	n	7.38µM
COc1cccc(OC)c1C(=O)Nc1c(C)n(C)n(-c2ccccc2)c1=O	n	n	n	n	10µM
CC1CN(C(=O)COC(=O)c2cc(=O)c3ccccc3o2)CC(C)O1 (centres undefined)	n	n	n	n	n
Cc1cc(C)c2c(-n3cccc3)c(C(=O)NCCc3ccc(Cl)cc3)sc2n1	x	x	n	x	x
O=C(OCCCc1cc2ccccc2c(=O)o1)c1ccccc1C(F)(F)F	x	n	11µM	n	n
COc1ccccc1OCC(=O)NC1CCCc2ccccc21 (centres undefined)	n	n	n	n	n
O=C(O)c1c(-c2ccccc2)oc2ccc(OCc3c(F)cccc3Cl)cc12	x	x	n	x	x
CC(C)CCNC(=O)NC(=O)COC(=O)c1cc(S(=O)(=O)N2CCOCC2)ccc1N1CCCCC1	n	9.3µM	n	n	x
c1coc(-c2nnc(-c3ccco3)nn2)c1	n	u	4µM	16µM	6.6µM
O=C(Nc1ccccc1F)C1CCCN(S(=O)(=O)c2ccccc2)C1 (centres undefined)	x	n	n	n	n
CCN(CC(=O)NNC(=O)c1ccccc1)Cc1ccc(OC)c(F)c1	x	x	x	n	x
O=C(Cc1cccs1)NC1CC(=O)N(c2ccc(Cl)cc2)C1 (centres undefined)	x	x	n	x	x
N=c1n(Cc2ccccc2)c2ccccc2n1CC(O)COc1ccccc1 (centres undefined)	n	15µM	n	n	9.3µM
O=C(Cc1ccc([N+](=O)[O-])cc1)Nc1cccc(C(=O)N2CCCCC2)c1	x	x	x	n	x
Cc1cc(NC(=O)CSc2nc3c(c(=O)n2-c2ccc(Br)cc2)SCC3)no1	n	7.38µM	n	n	n
CCCCn1c(N)c(N(C(=O)CSc2nnnn2-c2ccccc2)C2CCCC2)c(=O)[nH]c1=O	x	n	u	n	n
O=C(Cc1ccc(Cl)cc1)NCCCNC(=O)c1cccnc1	n	n	n	n	n
CN(C)C=Nc1ccccc1C1C=NNC1=O (centres undefined)	n	n	n	x	n
C=CCOc1cccc(C2C(C(=O)c3ccco3)=C(O)C(=O)N2CCN2CCOCC2)c1 (centres undefined)	n	n	25.1µM	n	n
COc1ccc(Nc2nc(C)nc3sc4c(c23)CCC4)cc1O	x	u	n	n	u
COc1cccc(CN2c3ccc(Br)cc3C(=O)CS2(=O)=O)c1	x	9.28µM	n	n	u
COCC(C)n1c(SCC(=O)Nc2c(C)n(C)n(-c3ccccc3)c2=O)nc2ccccc2c1=O (centres undefined)	x	x	x	n	x
O=c1[nH][nH]c(=O)n1-c1ccccc1	n	n	n	n	n
SMILES	NS1 function inh	Pf growth 48h	Sm TGR block	AMA1-RON2 inh	Pf growth 96h
CC1CCN(C(=S)Nc2ccc(F)cc2)CC1	n	n	n	n	n
O=C(OCc1ccccc1)C1=NNC2C(=O)N(c3ccc(Br)cc3)C(=O)C12 (centres undefined)	n	n	n	n	n
O=C(Nc1ccccc1)N(CCc1nc2ccccc2[nH]1)C1CCCC1	n	n	n	n	n
COc1ccc(NC(=O)C/C(C)=N/NC(=O)C2CCCCC2)c([N+](=O)[O-])c1	n	n	n	n	10µM
O=C(CCc1nnc(CCCCc2ccccc2)o1)N1CCCC(O)C1 (centres undefined)	n	n	n	n	n
Cn1cccc1-c1nc2ccc(NC(=O)c3cccs3)cc2[nH]1	n	n	n	n	11.7µM
O=C(NCc1cccs1)C(Cc1ccccc1)n1cccc1 (centres undefined)	n	u	39.8µM	n	n
COc1ccc(C(=O)OCC(=O)c2ccc3[nH]c(=O)[nH]c3c2)c(OC)c1OC	x	x	x	n	x
COC(=O)C1CCN(C(=O)CSc2nnc(-c3ccncc3)o2)CC1	n	n	n	n	5.2µM
O=C1CCN(Cc2ccccc2)S(=O)(=O)c2c(F)cc(F)cc21	x	n	u	n	n
COc1ccccc1-n1cnnc1SCC(=O)NCC1CCCO1 (centres undefined)	x	n	n	n	n
CCOc1ccc(-c2nnc3n2N=C(c2ccc(OC)cc2)CS3)cc1	n	u	n	n	n
CSCc1ccc(C(=O)N2CCCC(Nc3ccc4c(c3)OCCO4)C2)o1 (centres undefined)	n	n	28µM	n	n
C[N+](C)(N)CCOC(=O)C(O)(c1ccccc1)C1CCCCC1 (centres undefined)	x	x	x	n	x
Cc1sc(N/N=C/c2cc([N+](=O)[O-])ccc2O)nc1-c1ccccc1	n	u	x	n	u
COc1cccc(C(=O)CN2CCN(S(=O)(=O)c3cccc([N+](=O)[O-])c3)CC2)c1	n	n	18µM	n	0.41µM
Cc1cc(NC(=O)c2ccc(Cl)cc2)c(C)cc1O	n	n	n	n	n
COc1ccc(-n2c(=O)c3c4c(sc3n(Cc3cc(C)ccc3C)c2=O)CN(C(C)=O)CC4)c(OC)c1	x	x	n	x	x
CCNC(=O)C1CCCN(C(=O)c2ccc(C)c(F)c2)CC1 (centres undefined)	x	x	x	n	x
O=C(CN1N=C(c2ccccc2)CCC1=O)NCc1cccs1	x	n	n	n	u
CC(C)OC(=O)c1ccc(S(N)(=O)=O)o1	n	n	n	n	n
O=C(c1cc(C(=O)NCc2ccccc2)c(=O)n(Cc2ccccc2)c1)c1cc(Br)ccc1O	u	1.5µM	n	n	0.41µM
CCOC(=O)Cc1csc(NC(=S)NC(=O)CC(C)C)n1	n	n	n	n	n
Clc1ccc(-c2nc3c4ccccc4ccn3c2Cc2ccsc2)cc1	x	x	x	n	x
CC(C)n1nc(C(=O)Nc2cccc(S(=O)(=O)NCc3ccco3)c2)c2ccccc2c1=O	n	u	n	n	u
SMILES	NS1 function inh	Pf growth 48h	Sm TGR block	AMA1-RON2 inh	Pf growth 96h
CN1CCN(C(c2ccc(Cl)cc2)c2cc(Cl)c3cccnc3c2O)CC1 (centres undefined)	n	u	0.355µM	n	u
Cc1ccccc1/C=N/N1C(=O)CSC1=S	n	n[0.00184 µM]	10µM	n	n
O=[N+]([O-])c1c(NCCCO)cc(SCc2ccco2)c2nonc12	n	n	3.2µM	n	u
Cn1c2ccccc2c2nn(-c3ccccc3)c(=O)cc21	n	n	n	n	10.4µM
CCN1CCCC1CNC(=O)Cn1cnc2sc(C)c(S(=O)(=O)N3CCC(C)CC3)c2c1=O (centres undefined)	n	n	n	n	6.57µM
O=C(c1cccc2ccccc12)N1CCCCC1	n	u	n	n	n
CCN(CC)CCC#CC(O)(c1ccccc1)c1ccccc1	n	n	n	n	9.3µM
COc1ccc(CN(Cc2ccco2)C(=O)c2ccccc2F)cc1	x	x	n	x	x

Assay outcomes as filed in PubChem BioAssay.
